Only some compounds are listed: those with a hit (about 19% of all), similar ones and a draw of the others.
DT40 TDP1 no CPT: qHTS for Inhibitors of human tyrosyl-DNA phosphodiesterase 1 (TDP1): qHTS in cells in absence of CPT | Potency, µM (highest dose often 46.2 µM), for the others: at the top dose activity change, negative = growth inhibition, actives largely listed as inhibitors | DT40 Tdp1-/- hTDP1 cells, no CPT, ATP luminescence, 48 h | 420,000 compounds, 15% hits; further: potency means the concentration at half of the fitted maximal effect; nearly all actives have a fitted effect of over 55% in size
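Growth kinetics read by CellTiter-Glo luminescence after ≥48 hr at 37 °C. Cells: DT40 Tdp1-/- stably carrying human TDP1, 400 per well, compound exposure in the absence of CPT (DMSO vehicle).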
TDP1 cell CPT: growth inhibition of DT40 Tdp1-/-;hTDP1 cells with camptothecin (screen for TDP1 inhibitors). chicken DT40 Tdp1-/-;hTDP1 cells + 20 nM CPT, ATP luminescence, 48 h. Potency, µM (series often up to 46.2 µM), for the others: at the highest dose activity change, negative = growth inhibition, most hits filed as inhibitors. 420,000 compounds, 12% hits; further: potency means the concentration at half of the fitted maximal effect; nearly all actives have a fitted effect of over 55% in size
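Chicken DT40 Tdp1-/- cells complemented with human TDP1, 400 cells/well, exposed to compounds plus 20 nM camptothecin for at least 48 h at 37 C; viability read as ATP content by CellTiter-Glo luminescence.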
IL1B secr inh: inhibitors of inflammasome signaling (IL-1 beta secretion); THP-1 LPS/ATP IL-1B secretion, AlphaLISA, 16 h; hits give low values; activity change, % at 57.5 µM; 360,000 compounds, 4.7% hits; in the data active means activity change below about -50%; inconclusive means mostly about -30% to -49%
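Secreted IL-1B measured by AlphaLISA bead assay after 16 h compound exposure of THP-1 cells; compounds (final up to 57.5 uM) added 1 h before LPS (250 ng/mL) and ATP (1.25 mM) stimulation; lower signal means less secretion.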
ELG1 DNA repair: blocks ELG1-dependent DNA repair in HEK293T cells; Potency, µM (titrated, usually from 46.1 µM), inactives show at the highest dose activity change, negative = inhibition, most hits filed as inhibitors; AID 504467; 330,000 compounds, 2.3% hits; HEK293T ELG1-luciferase reporter, luminescence, 16 h; DNA damage induced by 5-fluorouridine; further: potency means the concentration at half of the fitted maximal effect; nearly all actives have a fitted effect of over 55% in size
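In this reporter screen, reduction of luminescence relative to DMSO vehicle indicated activity. Compounds and 5-fluorouridine were added together to 2,000 cells per well, incubated for 16 hr at 37 °C, then developed with ONE-Glo.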
HT1080-NT tox: kills 2HG-producing HT-1080-NT fibrosarcoma cells; HT-1080-NT fibrosarcoma viability, CellTiter-Glo ATP luminescence, 48 h; Potency, µM (highest dose often 46.1 µM), without a hit: top-dose activity, negative = less viability, actives largely listed as cytotoxic; 360,000 compounds, 1.6% hits;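 further: NT is the 2HG producing partner of a matched IDH1 knockdown line; potency means the concentration at half of the fitted maximal effect; 0% = DMSO-treated cells and -100% = media-only wells without cells; nearly all actives have a fitted effect of over 55% in size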
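Viability by CellTiter-Glo luminescence after 48 h compound exposure at 37C of HT-1080-NT cells (750/well, RPMI, 5% FBS). % activity scaled between DMSO wells and medium-only wells, then curve-fitted and categorized by curve class.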
HT1080 IDH1KD tx: HT-1080 IDH1 knockdown cell toxicity (counter line); HT-1080 IDH1 knockdown viability, ATP luminescence, 48 h; Potency, µM (top dose mostly 46.1 µM), for inactives: top-dose activity, negative = toxicity, actives largely listed as cytotoxic; 360,000 compounds, 2% hits; AID 686971;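 further: potency means the concentration at half of the fitted maximal effect; 0% = DMSO wells and -100% = cell-free medium wells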
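In this qHTS, HT-1080 cells depleted of IDH1 are exposed for 48 h at 37 °C to compound titrations. Toxicity is scored from CellTiter-Glo luminescence, with DMSO as full viability and medium alone as none.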
Numbers without * were called inactive; i = inactive; ? = inconclusive; · = no result shown. Unless noted, the call rests on the fitted dose curve; in most records, active means well fitted curve in the direction sought with a large enough effect; inconclusive means small, poorly fitted or top-dose-only effect, or another doubt; inactive means no such curve, though single readings can be large; an effect the other way counts as inactive or inconclusive. Unless noted, on the % scale 0 is the no-effect control and ±100 the full control effect.

SMILES	DT40 TDP1 no CPT	TDP1 cell CPT	IL1B secr inh	ELG1 DNA repair	HT1080-NT tox	HT1080 IDH1KD tx
Cc1cc(=O)[nH]c(N=N/C(=N/Nc2ccccc2C)c2ccccc2)n1	5.2µM*	4.6µM*	161	?	?	?
CSc1ccccc1NC(=O)CN1CCN(Cc2ccccc2)CC1	·	·	·	-14%	·	·
O=C(Cn1nc(C(=O)O)c2ccccc2c1=O)NCc1ccco1	?	26µM*	6	2%	8%	-1%
COc1ccc(-n2nc(C(=O)NCC(=O)NCCCN3CC(C)CC(C)C3)c3ccccc3c2=O)cc1Cl (stereo unspecified)	?	-12%	-71*	8%	?	?
COc1ccc(C(=O)N2CCC[C@@]3(CCN(c4ccccn4)C3)C2)cc1	-28%	-4%	·	·	·	·
CCCNC(=O)N1c2ccccc2Sc2ccccc21	?	-10%	-1	-17%	-1%	-2%
CN(c1ccccc1)S(=O)(=O)c1ccc(Cl)c(C(=O)Nc2nc3ccccc3[nH]2)c1	15µM*	15µM*	?	23µM*	-21%	?
Cc1ccsc1-c1cc2nc(NCCCN(C)C)n(C)c(=O)c2s1	23µM*	23µM*	0	·	5.8µM*	?
Cc1ccc(CN2C(=O)C(Cc3ccccc3)Nc3ncnc(N4CCN(c5ccccc5)CC4)c32)cc1 (stereo unspecified)	?	?	-17	-14%	-6%	-2%
CC(=O)Nc1cccc(C(=O)Nc2ccccc2N2CCOCC2)c1	26µM*	?	13	?	?	?
C=CCSc1n[nH]c(-c2ccc(OCCC)cc2)n1	16µM*	29µM*	-4	?	7.1µM*	8.9µM*
Cc1ccc(-n2c(C)cc(/C=C(\C#N)C(=O)Nc3ccc(C)c(C)c3)c2C)cc1	?	-28%	·	·	·	·
CCCN1CCN(CCCNC(=O)c2ccc3c(c2)sc2nc(-c4ccc(OCC)cc4)cn23)CC1	2.9µM*	1.8µM*	·	·	·	·
N/C(=N\OC(=O)c1cccc([N+](=O)[O-])c1)c1ccccn1	-21%	?	13	?	19%	3%
O=C(COc1ccccc1Cl)NCC1(N2CCOCC2)CCCCC1	15µM*	21µM*	·	·	·	·
CCOc1ccc(NC(=O)Nc2nc(SCC)ns2)cc1	?	?	10	-20%	-26%	-19%
COC(=O)[C@@]1(Cc2ccccc2)[C@H]2C(=O)N(C)C(=O)[C@H]2[C@H]2CN=C(SCC(=O)c3ccccc3)N21	?	-4%	3	12%	-12%	-12%
CC1Cc2ccccc2N1CC(=O)Nc1cc(S(=O)(=O)N2CCOCC2)ccc1Cl (stereo unspecified)	23µM*	?	-5	·	-20%	0%
CC1=CN2C(c3cccc([N+](=O)[O-])c3)=NON(c3ccc(C)cn3)C2C=C1 (stereo unspecified)	?	?	42	·	?	10%
C[C@@H]1C/C=C/C=C/C=C/C=C/[C@H](O[C@@H]2O[C@H](C)[C@@H](O)[C@H](N)[C@@H]2O)C[C@@H]2O[C@](O)(C[C@@H](O)C[C@H]3O[C@@H]3/C=C/C(=O)O1)C[C@H](O)[C@H]2C(=O)O	-1%	1%	·	·	·	·
COc1ccc(NC(=O)c2sc3nc(C)c(C(=O)Nc4ccc(C)cc4C)c(-c4cccs4)c3c2N)cc1	-24%	-24%	·	·	·	·
COc1ccc(N2CCN(S(=O)(=O)c3ccc4c(c3)C(C(C)C)C(=O)N4)CC2)cc1 (stereo unspecified)	8.2µM*	18µM*	·	·	·	·

Compound activity (PubChem BioAssay)
